High-throughput results from PubChem BioAssay.
Most compounds without a hit are left out; they make up all but 8.1% or so of the library.
NOMO-1 viab – STK33 inhibitor candidate reducing NOMO-1 cell viability. NOMO-1 AML viability, CellTiter-Glo luminescence, 72 h. inhibition, % (no concentration beside the values). hit rate 7.5% among 37,000; in the data active = inhibition above about 80%; inconclusive = no clear call, values can overlap the other calls
Shh pathway inh – Sonic Hedgehog pathway inhibition; AID 2313; Shh-LIGHT2 Gli-luciferase reporter, 30 h; hit rate 2.1% among 22,000; inhibition, % (no concentration beside the values);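 active = mean inhibition across valid replicates above about 65%, limit read from the data; inconclusive = mean under the limit, yet half or more replicates past it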;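 also: pathway switched on by Shh-conditioned medium diluted 1 in 25 in low serum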
MITF inhib – MITF inhibition | inhibition, % (no concentration beside the values) | TRPM1 promoter luciferase, luminescence, 24 h | AID 2240 | hit rate 0.28% among 37,000; in the data active = inhibition above about 85%; inconclusive = no clear call, values can overlap the other calls; inactive = below about 68%;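 also: human melanocyte line stably carrying TRPM1 promoter luciferase reporter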
Numbers without * were called inactive; ? = inconclusive; . = not tested or not shown.

SMILES	NOMO-1 viab	Shh pathway inh	MITF inhib
O=C(Oc1c(CN2CCOCC2)cc(Cl)c2cccnc12)c1ccc(F)cc1	108.8*	.	52.9
COc1cc(O[C@@H]2O[C@H](CO[C@H]3OC[C@](O)(CO)[C@H]3O)[C@@H](O)[C@H](O)[C@H]2O)cc(OC)c1OC	64.5	0.9	-10.0
Cc1ccc(-c2cc(C(F)F)n3ncc(C(=O)NCCCN4CCOCC4)c3n2)cc1	4.9	.	10.8
COc1cc(-c2cc(=O)c3c(O)c(OC)c(OC)c(O)c3o2)ccc1O	.	34.0	.
CC(=O)OC[C@]12[C@H](OC(C)=O)[C@@H](OC(C)=O)[C@@H]3[C@@H](OC(C)=O)[C@@]14O[C@@]3(C)COC(=O)c1cccnc1[C@H](C)[C@@H](C)C(=O)O[C@@H]([C@H](O)[C@@H]2OC(=O)c1ccccc1)[C@]4(C)O	.	-20.7	.
C[C@@H]1CN([C@H](C)CO)C(=O)c2cc(NC(=O)Cc3cn(C)c4ccccc34)ccc2O[C@H]1CN(C)Cc1ccc(Cl)c(Cl)c1	?	9.2	47.0
C[C@@H]1CN([C@H](C)CO)C(=O)c2cc(NC(=O)Nc3cccc4ccccc34)ccc2O[C@@H]1CN(C)Cc1ccc(Oc2ccccc2)cc1	89.1*	17.5	15.3
Cc1nc(SCC(N)=O)c2c(C)c(C)sc2n1	0.4	.	-9.5
CCOc1ccccc1NC(=O)CN1C(=O)c2cccc3cccc1c23	32.6	.	31.2
C[C@@H]1CN([C@@H](C)CO)C(=O)c2cc(NC(=O)Cc3cn(C)c4ccccc34)ccc2O[C@@H]1CN(C)Cc1ccc(Oc2ccccc2)cc1	113.8*	.	38.3
C[C@@H]1CN([C@@H](C)CO)C(=O)c2cccc(NC(=O)Nc3cccc4ccccc34)c2O[C@H]1CN(C)S(=O)(=O)c1ccc(F)cc1	15.1	-41.4	7.2
COc1cc(O)c2c(c1)O[C@H](c1ccc(O)cc1)[C@@H](O)C2=O	.	-4.2	.
COc1ccc(CN(C)C[C@H]2Oc3ccc(NC(=O)Nc4cccc5ccccc45)cc3C(=O)N([C@@H](C)CO)C[C@@H]2C)cc1	19.7	-0.3	-3.3
C[C@@H]1CN([C@H](C)CO)C(=O)c2cc(NS(=O)(=O)c3ccc(F)cc3)ccc2O[C@@H]1CN(C)Cc1ccccc1	-11.5	6.5	1.8
CN(Cc1nc(-c2cccc([N+](=O)[O-])c2)no1)S(=O)(=O)c1ccccc1	-8.8	.	-12.4
C[C@@H]1CN([C@H](C)CO)C(=O)c2cc(NS(=O)(=O)c3ccc(F)cc3)ccc2O[C@H]1CN(C)Cc1ccc(C(=O)Nc2ccccc2N)cc1	58.0	.	-2.9
C[C@H]1CN([C@@H](C)CO)C(=O)c2cc(NC(=O)Nc3ccc(F)cc3)ccc2O[C@@H]1CN(C)Cc1ccc(Cl)c(Cl)c1	21.8	-12.6	10.2
COc1ccc(Cl)cc1NC(=O)COc1ccc([N+](=O)[O-])cc1	8.9	.	-14.8
CC(C)NC(=O)Nc1cccc2c1O[C@@H](CN(C)Cc1ccc(C(=O)Nc3ccccc3N)cc1)[C@@H](C)CN([C@@H](C)CO)C2=O	141.1*	.	19.1
C[C@@H]1CN([C@@H](C)CO)C(=O)Cc2cc(NS(=O)(=O)c3ccc(F)cc3)ccc2O[C@@H]1CN(C)Cc1ccc(Oc2ccccc2)cc1	122.2*	30.0	39.0
O=[N+]([O-])c1cccc(NC(=S)NCc2cn(-c3ccccc3)nc2-c2ccccc2)c1	97.1*	.	76.2
CNC(=O)c1cnc2cc(Cl)ccc2c1OC	5.4	.	19.7
COc1ccccc1CNC(=O)c1cc(-c2ccccn2)nc2c(Cl)cccc12	92.1*	.	47.2
CC(C)NC(=O)Nc1ccc2c(c1)C(=O)N([C@H](C)CO)C[C@H](C)[C@H](CN(C)Cc1ccc3c(c1)OCO3)O2	93.3*	.	-1.5
C[C@H](CO)N1C[C@H](C)[C@H](CN(C)Cc2ccc(C(=O)Nc3ccccc3N)cc2)Oc2c(NS(=O)(=O)c3cccs3)cccc2C1=O	87.8*	.	6.2
SMILES	NOMO-1 viab	Shh pathway inh	MITF inhib
COc1ccc([N+](=O)[O-])cc1N(CC(=O)Nc1ccccc1Br)S(C)(=O)=O	0.6	.	-6.7
C[C@@H]1CN([C@H](C)CO)C(=O)c2cc(NC(=O)Cc3ccccc3)ccc2O[C@H]1CN(C)Cc1ccc(-c2ccccc2)cc1	117.0*	-12.1	29.0
Cc1c(NC(=O)CCN2C(=O)c3ccccc3C2=O)cccc1C(=O)O	-24.2	.	-8.9
C[C@H]1CN([C@@H](C)CO)C(=O)c2cc(NC(=O)Nc3ccc4c(c3)OCO4)ccc2O[C@@H]1CN(C)Cc1ccc(Cl)c(Cl)c1	23.0	.	-7.3
COC(=O)CSc1nnc(-c2cccs2)n1-c1ccc(Cl)cc1	101.0*	.	-16.9
Cc1cc(C)c2c(=O)[nH]c(SCC(=O)c3cccs3)nc2n1	-11.1	.	2.9
CCc1cc(C(=O)OC)c(NC(=O)c2cc(-c3cccnc3)nc3ccc(Br)cc23)s1	88.7*	.	11.8
COc1cc(/C=C/C(=O)OC2CC3CCC2(C)C3(C)C)ccc1O (stereo not given)	103.9*	1.5	-85.7
O=C(CSCc1c(Cl)cccc1Cl)Nc1cccnc1	18.3	.	-35.8
COc1ccc(-c2cc(C)nc(SCC(=O)Nc3ccccc3F)n2)cc1	12.2	.	7.5
COc1ccc(-n2c(SCC(=O)Nc3ccccc3C(F)(F)F)nnc2-c2ccccc2)cc1	4.5	.	4.6
O=C(c1nn2c(C(F)(F)F)cc(-c3cccs3)nc2c1Cl)N1CCCc2ccccc21	107.4*	46.7	-18.9
COc1ccc(NC(=O)CNC(=O)c2ccc(F)cc2)cc1	-21.7	.	-59.8
Cc1ccc(-n2c(SCC(=O)Nc3c(F)cc(F)cc3Br)nc3ccccc3c2=O)cc1	27.2	.	-4.8
O=C(COc1ccc(Cl)cc1Br)Nc1ccccc1C(=O)NC1CCCCC1	63.4	.	18.9
CCOC(=O)c1cnc(SCC(=O)Nc2ccc(F)c(F)c2F)nc1N	4.5	.	10.2
CCOC(=O)c1c(N)sc2c1CCC(Sc1ccccc1)C2=O (stereo not given)	26.0	-15.3	-7.1
Cc1cccc(N=Cc2c(Nc3cccc(C)c3)nc3ccccn3c2=O)c1	27.5	-41.3	-22.9
C=C1C(=O)O[C@@H]2C3C(=C(C)[C@@H](O)[C@@H](OC(=O)/C(=C/C)COC(C)=O)[C@@H]12)C(=O)[C@H]1O[C@@]31C (stereo not given in full)	118.9*	72.3*	58.0
C#CCN1C(=O)C(O)(CC(=O)c2ccc(C)o2)c2ccccc21 (stereo not given)	120.3*	.	7.1
C[C@H]1CN([C@@H](C)CO)C(=O)Cc2cc(NC(=O)Nc3ccc(C(F)(F)F)cc3)ccc2O[C@@H]1CN(C)C	17.9	16.9	-4.3
NC(=O)NC1C(=O)c2ccccc2OC1c1ccccc1 (stereo not given)	114.3*	34.9	12.4
